From PubChem BioAssay (NCATS)
Records with an inconclusive call do not appear. Calls follow the shape of the dose curve; as a rule, active = well fitted inhibition curve with a large enough effect; inconclusive = small, poorly fitted or top-dose-only effect; inactive = flat fitted curve, though single readings scatter.

What follows are compounds tested against Luciferin 4-monooxygenase (Photinus pyralis) (UniProt P08659) (assay: Biochemical firefly luciferase enzyme assay for NPC (AID 624030;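 also: purified P. pyralis luciferase at 10 nM with luciferin and ATP substrate; 0% = DMSO and -100% = full luciferase inhibition by PTC124 control; nearly all actives have a fitted effect of over 70% in size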)). Settings: purified P. pyralis luciferase, luminescence, 5 min; series mostly up to 58.6 µM; activity change, negative = inhibition: at the top concentration.
Luciferin 4-monooxygenase (Photinus pyralis), sequence (P08659 whole entry, looked up): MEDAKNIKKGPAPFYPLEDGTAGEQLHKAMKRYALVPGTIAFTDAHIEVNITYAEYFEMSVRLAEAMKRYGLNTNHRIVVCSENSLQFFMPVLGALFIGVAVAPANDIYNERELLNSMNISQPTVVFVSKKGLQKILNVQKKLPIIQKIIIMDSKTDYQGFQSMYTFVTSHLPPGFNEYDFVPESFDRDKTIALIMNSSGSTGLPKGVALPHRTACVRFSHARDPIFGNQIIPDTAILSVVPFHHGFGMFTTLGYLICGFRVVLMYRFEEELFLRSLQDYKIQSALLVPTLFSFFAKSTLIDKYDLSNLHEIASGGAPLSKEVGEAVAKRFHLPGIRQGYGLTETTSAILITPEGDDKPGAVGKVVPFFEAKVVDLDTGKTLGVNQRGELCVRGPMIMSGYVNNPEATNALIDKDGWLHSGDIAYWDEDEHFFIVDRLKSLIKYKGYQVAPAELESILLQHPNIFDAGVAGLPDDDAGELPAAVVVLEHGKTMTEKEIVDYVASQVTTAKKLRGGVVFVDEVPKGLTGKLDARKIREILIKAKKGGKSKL
Method in brief: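 Direct inhibition of firefly luciferase enzyme (10 nM final, 50 mM Tris Acetate) assessed by luminescence within 5 minutes. Percent activity scaled between DMSO and PTC124 positive control, with concentration-effect curves classified by fit quality and response.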

Activity change, negative = inhibition, inactive:
CCCCCCCCCCCCCCCC(=O)O[C@@H]1CC(C)=C(\C=C/C(C)=C\C=C/C(C)=C\C=C\C=C(C)\C=C\C=C(C)\C=C\C2=C(C)C[C@@H](OC(=O)CCCCCCCCCCCCCCC)CC2(C)C)C(C)(C)C1 -3.65%, CC1(C)SC2C(NC(=O)C(c3ccccc3)S(=O)(=O)O)C(=O)N2C1C(=O)O (centres undefined) -6.08%, O=P(O)(O)OC[C@@H](O)CO -6.86%, CC(CSC(=O)c1ccccc1)C(=O)N1CC(Sc2ccccc2)CC1C(=O)O (centres undefined) -1.79%, CC/C=C(/C(=O)N[C@@H]1C(=O)N2C(C(=O)OCOC(=O)C(C)(C)C)=C(COC(N)=O)CS[C@H]12)c1csc(N)n1 -3.85%, CCN1C(=O)c2ccccc2C1Nc1cccc(OCCN2CCCCC2)c1 (centres undefined) 1.18%, CO/N=C1/CC2(CC3CC(C/C=C(/C)CC(C)/C=C\C=C4\COC5C(O)C(C)=CC(C(=O)O3)C45O)O2)OC(/C(C)=C/C(C)C)C1C (centres undefined) -0.66%, C/C(=C(\CCO)SSCC1CCCO1)N(C=O)Cc1cnc(C)nc1N (centres undefined) 2.26%, c1cnc2cc3c(cc2n1)[C@@H]1CNC[C@@H]3C1 1.04%
